# Bead autofluor: flagged as autofluorescent in microsphere protease counterscreen | fluorescence intensity (no concentration beside the values) | AID 624483 | compound autofluorescence counterscreen, microsphere flow cytometry; hits give high values | 360,000 tested, 3.1% active; in the data active means fluorescence intensity above about 16000; inconclusive means no clear call, values can overlap the other calls
# BoNT A protease: inhibitors of Botulinum neurotoxin A light chain protease | multiplex microsphere protease substrate cleavage, flow cytometry | inhibition, % at 10 µM | 360,000 tested, 0.17% active; further: plate controls were buffer without enzyme for full effect and enzyme alone for no effect
# Anthrax LF inh2: anthrax lethal factor protease inhibition | inhibition, % at 10 µM | 360,000 tested, 0.12% active | P15917 | multiplex microsphere protease cleavage assay, LF | AID 588501; further: plate controls were buffer without enzyme for full effect and enzyme alone for no effect
# BoNT-F LC inh: inhibitors of Botulinum neurotoxin F light chain protease | Multiplex microsphere protease cleavage assay, flow cytometry | inhibition, % at 10 µM | 360,000 tested, 0.22% active; in the data active means inhibition above about 35%, passing the limit was not always enough; inconclusive means no clear call, values can overlap the other calls; further: plate controls were buffer without enzyme for full effect and enzyme alone for no effect
# * hit, by the source's call; ? = inconclusive. This is a sample that favours compounds with a hit; in the whole collection about 3.5% have one here. Unless noted, no stated cut-off is given here; in the data, active means inhibition above about 30%; inconclusive means no clear call, values can overlap the other calls; inactive means below that.
SMILES,Bead autofluor,BoNT A protease,Anthrax LF inh2,BoNT-F LC inh
CCN(CC)C(=O)c1cc2cc(Br)ccc2oc1=O,22173*,?,-8.8,3.1
O=C(COc1ccc(S(=O)(=O)N2CCCCC2)cc1)N1CCCC1,3865,3.4,-3.9,15.0
COc1ccc(-c2oc3ncnc(N)c3c2-c2ccccc2)cc1,21630*,3.4,1.2,4.0
O=C(NC(=S)NNC(=O)c1cccs1)c1ccco1,23561*,-2.7,-1.3,-1.8
COc1cc(/C=C/C(=O)CC(=O)/C=C/c2ccc(O)c(OC)c2)ccc1O,6257,30.8*,16.8,-12.4
O=c1[nH]c2ccc(Br)cc2c(=O)o1,3676,0.5,-5.2,-0.2
COc1ccc(-c2cn3cccnc3n2)cc1NC(=O)c1ccc(Br)o1,20830*,-0.4,-1.6,-1.6
O=C(NCCCO)c1nnc(Cc2c(F)cccc2Cl)o1,16086,0.6,-6.5,0.6
O=C(CSc1ccc([N+](=O)[O-])cn1)Nc1ccc2c(c1)OCO2,4047,0.3,-14.1,-14.5
Cc1ccc(N2CC(O)Cn3c2nc2c3c(=O)[nH]c(=O)n2C)cc1 (stereo not drawn),3581,-6.2,-10.9,?
COc1ccc(NC(=O)C2CCCCN2S(=O)(=O)c2ccc(F)cc2)c(OC)c1 (stereo not drawn),17466*,-1.4,-0.6,-7.5
COc1ccccc1OCCC(=O)OCC(=O)NCc1ccc(F)cc1,3177,0.5,-3.8,6.6
O=C(NCCc1ccccc1O)c1cc2c(cc1[N+](=O)[O-])OCO2,2965,0.2,-2.5,-6.9
COc1ccc(CNCCNC(=O)c2nonc2N)cc1OC,?,0.3,-8.9,?
COc1cccc(C(=O)NCC(=O)N2CCC3(CC2)NCCc2[nH]cnc23)c1OC,6255,0.0,1.8,1.7
COC(=O)c1c(NC(=O)c2ccccc2)sc2c1CC(C)(C)OC2,16350*,?,-12.5,-2.1
COc1ccccc1S(=O)(=O)Cc1ccc(C(=O)N2CCN(c3ccccc3)CC2)o1,21717*,0.5,0.0,-0.3
COc1cc2oc(=O)cc(CN3CCOCC3)c2cc1Cl,6479,-0.3,-0.2,-5.9
Cc1ccccc1-c1nc(CS(=O)CC(=O)NCCN2CCN(Cc3ccccc3)CC2)c(C)o1 (stereo not drawn),21943*,?,-4.5,0.3
CC(=O)/C(=N/Nc1cccc(Cl)c1)N1CCOCC1,3783,-0.1,0.8,-12.1
O=C(CN1CSCC1=O)N1CCN(S(=O)(=O)c2cc(C(F)(F)F)ccc2Cl)CC1,5681,-0.5,-0.2,0.4
Cc1cc(-n2c(SCC(=O)NCc3cccs3)nc3n[nH]c(C)c3c2=N)ccc1Cl,23384*,0.0,-0.6,-0.9
Nc1nc(CN2CCN(c3ccccc3F)CC2)nc(Nc2ccccc2)n1,16781*,-1.9,-1.1,-5.7
CC(=O)Nc1ccc(C(=O)N(C)c2ccccc2)cc1,3199,0.0,-0.9,-2.5
O=C(OC1CCN(c2ncc(C(F)(F)F)cc2Cl)CC1)c1ccc(Cl)cc1,24209*,-0.4,-1.8,-3.4
SMILES,Bead autofluor,BoNT A protease,Anthrax LF inh2,BoNT-F LC inh
Cc1ccsc1/C=C1\SC(=S)N(CC2CCCO2)C1=O (stereo not drawn),4396,35.0*,31.8*,6.6
CCc1nc(SCC(=O)N2CCN(c3ccccc3)CC2)c2oc3ccccc3c2n1,17485*,-6.1,-9.4,-8.3
CCC(C)c1ccccc1N1CC(C(=O)NCCc2ccc(OC)c(OC)c2)CC1=O (stereo not drawn),?,1.8,1.6,7.3
COC(=O)Nc1ccc(S(=O)(=O)N2CCCC(C(=O)NCC3CCCO3)C2)cc1 (stereo not drawn),3743,-0.6,1.6,-6.2
COCc1cc(C)nc(Nc2ccccc2C)c1C#N,20149*,?,-0.5,1.7
Cn1c(=O)c(NCCO)c2c3c(cccc31)C(=O)c1ccccc1-2,4675,6.0,0.8,9.7
CCOC(=O)C(C(=O)Cc1ccccc1)c1ccccc1 (stereo not drawn),3917,0.0,-0.8,4.9
Cc1ccccc1NC(=S)NNC(=O)c1ccco1,5501,0.9,0.4,9.1
CC1CC(C)CN(CCCNC(=O)CN2C(=O)c3cccnc3Oc3ccc(Cl)cc32)C1 (stereo not drawn),6146,-1.3,-3.6,-16.1
O=C(NNC(=S)Nc1ccccc1)c1ccco1,22369*,?,-2.7,-1.7
CC(=O)Nc1cccc(NC(=O)CCCC(=O)O)c1,18707*,?,1.0,2.8
Cc1occc1-c1nnc(SCC(=O)N2CCCCC2C)o1 (stereo not drawn),4861,1.3,2.2,7.4
OC[C@@H]1CN(Cc2ccc(-c3ccccc3)cc2)C[C@H](n2cnc3c(N4CCCC4)ncnc32)O1,3751,-0.2,0.1,4.2
COc1ccc(-c2nnn(CC(=O)N(CC(=O)NCCC(C)C)Cc3cccs3)n2)cc1OC,16733*,?,-2.7,-2.5
Cc1cccc(C(=O)O)c1NC(=O)Cc1cccc2ccccc12,4058,-5.0,7.4,?
CCOC(=O)c1cc(OC(=O)c2cccs2)n(-c2ccccc2)n1,10007,-0.9,-0.9,-1.6
Cc1cc(NC(=O)CSc2ccc(Cl)cc2)no1,22791*,2.0,-0.6,1.6
CC1(C(=O)Nc2cccc3c2CCCC3)CCN1C(=O)CCC1CCCC1 (stereo not drawn),3622,-0.6,4.7,-1.6
Cc1cccc(OC(=O)CN2C(=O)C3C4CCC(C4)C3C2=O)c1C (stereo not drawn),23771*,0.6,-0.2,-2.6
CCCC(=O)c1c(NC)cc(C)oc1=O,21049*,?,-0.5,-6.2
O=c1c(-c2nnc(SCc3ccc(Cl)cc3)o2)cccn1Cc1ccccc1,22587*,1.4,0.3,0.8
CCOc1ccccc1-c1nc(-c2ccc(NC(=O)Cc3ccccc3OC)cc2)no1,3559,-0.5,2.3,-5.9
COc1ccc(NC(=S)N2CCN(S(=O)(=O)c3ccccc3)CC2)cc1OC,6287,-2.5,3.1,-0.4
COCCNC(=S)NNC(=O)c1ccco1,23531*,-1.4,-2.1,-1.9
CCN1C(=O)C(=O)N(CC(=O)Nc2ccccc2OC(F)F)C1=O,8021,2.1,1.0,5.0
SMILES,Bead autofluor,BoNT A protease,Anthrax LF inh2,BoNT-F LC inh
O=C(CCCOc1ccccc1)N1CCN(C(=O)c2ccco2)CC1,23020*,0.2,0.7,0.3
C=CCn1c(Cc2ccc(OC)cc2)nnc1SCC(N)=O,22116*,2.5,-6.2,2.5
CC(C)C[C@H]1CN([C@@H](CC(C)C)CN2CCC[C@H]2CN2C(=O)C(=O)NC[C@@H]2Cc2ccc(O)cc2)C(=O)C(=O)N1CC1CCCCCC1,5689,-0.6,-3.8,0.0
COc1cc(C(=O)N(Cc2ccc(F)cc2)C2CCS(=O)(=O)C2)cc(OC)c1OC (stereo not drawn),17106*,-2.3,1.8,-2.1
COc1cc(OC)cc(C(=O)NC(=S)NCCc2ccccc2)c1,22614*,2.9,0.3,3.4
COc1ccc(Cc2c(-c3ccccc3)nc3cc(C)c(Br)c(C)n23)c(C)c1,6172,-0.3,0.5,-13.3
CCCNC(=O)C(Sc1ccccc1)c1ccccc1 (stereo not drawn),8592,0.5,-1.1,0.8
C=CCn1c(Cc2csc(N)n2)nnc1SCC(=O)Nc1ccc(C(=O)OCC)cc1,7701,-1.2,0.6,-11.4
CCn1c(SCC(=O)C(C)(C)C)nnc1-c1ccccn1,5314,-0.6,2.3,-6.4
O=C(/C=C/c1ccccc1)c1ccccc1,4674,-1.5,-11.3,0.7

# Assay outcomes (PubChem)
